HT1080NT lethal – qHTS for induction of synthetic lethality in tumor cells producing 2HG: qHTS for the HT-1080-NT fibrosarcoma cell line; HT-1080-NT fibrosarcoma viability, CellTiter-Glo ATP luminescence, 48 h; Potency, µM (doses to about 46.1 µM), for the others: at the top dose activity, negative = less viability, most hits filed as cytotoxic; actives 1.6% (n = 360,000);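 note: NT is the 2HG producing partner of a matched IDH1 knockdown line; 0% = DMSO-treated cells and -100% = media-only wells without cells; nearly all actives have a fitted effect of over 55% in size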
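Luminescent CellTiter-Glo readout after 48 hours of compound exposure at 37 degrees C defined viability of HT-1080-NT cells. Activity was normalized to DMSO wells and cell-free media wells; concentration-response curves were fitted and assigned curve classes.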
HepG2 tox-1 – qHTS for Inhibitors of TGF-b: Cytotox Counterscreen | HepG2 CAGA-GFP viability, ATP luminescence, 18 h | Potency, µM (titrated, usually from 46.1 µM), for the others: at the top dose activity change, negative = cytotoxicity, actives largely listed as cytotoxic | actives 0.76% (n = 410,000) | AID 588856, 2011
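HepG2 CAGA-GFP cells (1000/well, DMEM with 1% FBS) received compound, then TGF-beta at 500 pg/mL final, and were incubated 18 hours at 37 degrees C. Viability was read by CellTiter-Glo luminescence. Media-only wells were set as complete cell-killing and DMSO as no toxicity.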
KB-V1 cytotox – qHTS assay for MDR1-selective chemotherapeutics: Primary screen using the drug-selected MDR subline cells KB-V1. KB-V1 MDR cells viability, CellTiter-Glo, 72 h. Potency, µM (series often up to 46.1 µM), usual class: cytotoxic. actives 3.4% (n = 400,000); note: % is set by controls: 0 for no effect and ±100 for the full control effect; nearly all actives have a fitted effect of over 60% in size
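Cytotoxicity toward P-gp-expressing KB-V1 cells was determined as loss of CellTiter-Glo luminescence after 72 h at 37 degrees C. Compounds were tested in quantitative HTS format across a concentration range, with curves fitted to normalized data.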
TGFb SMAD3 inh – qHTS for Inhibitors of TGF-b; AID 588855, 2011; HepG2 CAGA-GFP TGF-b/SMAD3 reporter, GFP fluorescence, 18 h; TGF-beta stimulated, 500 pg/mL final; Potency, µM (doses to about 46.1 µM), for inactives: at the highest dose activity, negative = inhibition, hits mostly inhibitors; actives 1.2% (n = 410,000); note: % is set by controls: 0 for no effect and ±100 for the full control effect; nearly all actives have a fitted effect of over 65% in size
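Per well, imaged GFP fluorescence of HEPG2 CAGA-GFP cells gives the signal; cells get compound, then TGF-beta (500 pg/mL final), 18 h at 37 degrees C; %Activity versus -TGF-beta and +DMSO controls.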
KB-3-1 tox – qHTS assay for MDR1-selective chemotherapeutics: Primary screen using the parental adenocarcinoma cell KB-3-1. KB-3-1 viability, CellTiter-Glo ATP luminescence, 72 h. Potency, µM (titrated, usually from 46.1 µM), actives largely listed as cytotoxic. actives 1.4% (n = 400,000); note: % is set by controls: 0 for no effect and ±100 for the full control effect; nearly all actives have a fitted effect of over 60% in size
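Cytotoxicity in the drug-sensitive parental line KB-3-1 was scored as loss of CellTiter-Glo luminescence following 72 h incubation with compound. Values come from curve fitting of normalized concentration-response data.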
HT1080 IDH1KD tx – qHTS for induction of synthetic lethality in tumor cells producing 2HG: qHTS for the HT-1080-IDH1KD cell line | HT-1080 IDH1 knockdown viability, ATP luminescence, 48 h | Potency, µM (highest dose often 46.1 µM), without a hit: at the top dose activity, negative = toxicity, usual class: cytotoxic | actives 2% (n = 360,000) | AID 686971, 2013;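 note: 0% = DMSO wells and -100% = cell-free medium wells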
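CellTiter-Glo luminescence after 48 h compound exposure at 37 degrees C of IDH1-knockdown HT-1080 cells in 5% FBS RPMI. %Activity scaled between DMSO wells and cell-free media wells, with curves fitted and assigned curve classes.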
TGFb CAGA inh – qHTS for Inhibitors of TGF-b: Confirmation of Cherry Picks. shares compounds with TGFb SMAD3 inh. HepG2 CAGA-GFP TGF-b reporter, GFP fluorescence, 18 h; cells stimulated with TGF-beta, 500 pg/mL. Potency, µM (top dose mostly 46.1 µM), for the others: at the highest dose activity, negative = inhibition, usual class: inhibitors. actives 63% (n = 1,600); note: % is set by controls: 0 for no effect and ±100 for the full control effect; nearly all actives have a fitted effect of over 65% in size
HepG2 tox-2 – qHTS for Inhibitors of TGF-b: Cytotox Counterscreen for Cherry Picks; actives 27% (n = 1,600); AID 720535, 2013; HepG2 CAGA-GFP viability, ATP luminescence, 18 h; cells stimulated with TGF-beta, 500 pg/mL; Potency, µM (doses to about 46.1 µM), for inactives: at the top dose activity, negative = cytotoxicity, usual class: inhibitors; shares compounds with TGFb SMAD3 inh; note: % is set by controls: 0 for no effect and ±100 for the full control effect; nearly all actives have a fitted effect of over 70% in size
TGFb CCL64 inh – qHTS for Inhibitors of TGF-b: CCL64 Cells Orthogonal Assay for Cherry Picks; shares compounds with TGFb SMAD3 inh; CCL64 CAGA-GFP reporter, TGF-b stimulated, GFP fluorescence, 18 h; actives 41% (n = 1,600); Potency, µM (doses to about 46.1 µM), without a hit: at the top dose activity, negative = inhibition, actives largely listed as inhibitors; note: nearly all actives have a fitted effect of over 65% in size
COP TGFb inh – qHTS for Inhibitors of TGF-b: Hit Validation in HepG2 Cells using COP promoter | actives 3% (n = 1,600) | HepG2 COP-GFP TGF-b reporter, GFP fluorescence, 18 h; cells stimulated by added recombinant TGF-beta | Potency, µM (doses to about 46.1 µM), for the others: at the highest dose activity, negative = inhibition, actives largely listed as inhibitors | shares compounds with TGFb SMAD3 inh; note: nearly all actives have a fitted effect of over 70% in size
The depositor's hits bear a star; i = inactive; ? = inconclusive; . = not tested or not shown; ! = not active in a repeat. A selection: hits, their analogues and other compounds. The true share with any hit is near 6.6%. Calls come from the whole dose curve; as a rule, active = well fitted curve in the direction sought with a large enough effect; inconclusive = small, poorly fitted or top-dose-only effect, or another doubt; inactive = no such curve, though single readings can be large; an effect the other way counts as inactive or inconclusive. Potency is the fitted concentration of half-maximal effect.

SMILES	HT1080NT lethal	HepG2 tox-1	KB-V1 cytotox	TGFb SMAD3 inh	KB-3-1 tox	HT1080 IDH1KD tx	TGFb CAGA inh	HepG2 tox-2	TGFb CCL64 inh	COP TGFb inh
O=C(Nc1ccccc1)Nc1nnc(CSCc2ccccc2Cl)s1	?	-55.3%	?	7.94µM*	i	?	?	-27.9%	?	-5.7%
Cc1cccc(CS(=O)(=O)c2ncc(Cl)c(C(=O)Nc3c(C)cccc3C)n2)c1	?	10µM*	?	6.31µM*	?	14.6µM*	4.61µM*	9.2µM*	4.61µM*	?
Cc1nn(-c2ccccc2)cc1/C=N/O	7.2%	-21.7%	i	0.0%	i	6.5%	.	.	.	.
OCCCn1c(C(CO)Nc2nc(-c3ccc(Cl)cc3)cs2)nc2ccccc21 (stereo not drawn)	-13.4%	-28.9%	i	17.8µM*	i	-15.8%	14.6µM*	-28.6%	?	10.1%
Cc1ccccc1C(=O)Nc1c(C)nc(Nc2ccccc2)nc1Nc1ccccc1	.	-31.5%	i	-28.8%	?	.	.	.	.	.
Cc1cccc(-c2nnc3n(CCc4ccccc4)c(=O)c4ccccc4n23)c1	.	-14.5%	i	?	?	.	.	.	.	.
CCOC(=O)c1c(S(=O)(=O)N2CCN(c3ccccc3OC)CC2)c(C)n(C)c1C	.	-21.0%	i	3.5%	i	.	.	.	.	.
Cc1ccc(NC(=O)Cc2cc(C(=O)O)c3ccccc3n2)c(C)c1	-23.2%	-53.1%	?	8.91µM*	i	?	?	?	7.31µM*	43.9%
Cc1ccccc1Cn1ccc(NC(=O)c2cnn3c2NC(c2ccccc2)CC3C(F)(F)F)n1 (stereo not drawn)	?	-39.5%	i	7.94µM*	i	?	?	?	23.1µM*	40.4%
Cc1ccc(NC(=O)CNc2ccc(Cl)c(Cl)c2)cc1S(=O)(=O)N(C)C	?	-25.4%	20.6µM*	10µM*	?	?	11.6µM*	?	?	54.9%
O=C(NC[C@@H]1CC[C@@H](Cc2ccc(-c3ccccc3)cc2)O1)Nc1ccc(Br)cc1	?	-21.6%	i	11.2µM*	?	-2.3%	20.6µM*	-16.1%	-6.6%	-19.7%
C=CCn1c(COc2ccccc2)nnc1SCC(=O)Nc1ccc2c(c1)OCCO2	-3.7%	3.0%	i	-13.4%	i	1.2%	.	.	.	.
Cc1cc(C)nc(-n2nc(C)cc2NC(=O)CN2CCC(C)CC2)n1	-1.9%	-18.3%	?	15.8µM*	i	-6.3%	?	-16.6%	-11.7%	-20.5%
O=C(Oc1c(Cl)cc(Cl)c2cccnc12)c1ccco1	?	-2.4%	2.06µM*	6.31µM*	?	?	18.4µM*	?	?	23.8%
CC(=O)Nc1ccc2c(c1)-c1ccc(F)cc1C2	0.4%	-7.9%	i	10µM*	i	-2.0%	?	?	-0.2%	70.8%
Cc1ccn2c(c1)nc(=O)c1cc(S(=O)(=O)N3CCC(C)CC3)c(Cl)cc12	.	-0.6%	i	5.2%	i	.	.	.	.	.
O=C(Nc1nc2ccc(F)cc2s1)c1ccc([N+](=O)[O-])o1	?	-62.0%	?	5.62µM*	?	-26.8%	4.61µM*	9.2µM*	?	2.8%
CCC(C)(C(=O)NC1CCCCC1)N(CC1CCCO1)C(=O)CNC(=O)c1ccccc1 (stereo not drawn)	8.7%	2.0%	?	-12.8%	i	16.2%	.	.	.	.
Cc1ccc(-c2onc(C)c2C)cc1S(=O)(=O)NCc1cccs1	.	-20.8%	.	0.0%	.	.	.	.	.	.
COC(=O)c1ccc2nc(-c3ccc(C)cc3)c(Cc3cccc(Cl)c3)n2c1	-5.9%	.	?	.	?	-14.6%	.	.	.	.
CCN(CC(O)Cn1c2ccccc2c2ccccc21)S(=O)(=O)c1ccc(C)cc1 (stereo not drawn)	-4.0%	-73.4%	?	10µM*	?	-26.6%	20.6µM*	?	?	58.8%
Cc1ccc(OCC(=O)Nc2ccc3nn(-c4ccc(C)cc4)nc3c2)cc1	.	-8.1%	i	1.3%	i	.	.	.	.	.
CCc1nc2c(OCc3cc(Cl)cc(Cl)c3)cccn2c1N(C)C(=O)c1ccc(OC)cc1	?	-30.8%	?	3.98µM*	i	?	?	?	?	48.6%
COc1ccc(C(=O)NCC(c2ccc3c(c2)OCO3)N2CCN(C)CC2)cc1OC (stereo not drawn)	.	-1.7%	i	-10.9%	i	.	.	.	.	.
